Results: PubChem BioAssay (NCATS)
Inconclusive results are not listed. Active and inactive are the calls of the source. The call rests on the fitted dose curve; in most records, active means well fitted curve in the direction sought with a large enough effect; inconclusive means small, poorly fitted or top-dose-only effect, or another doubt; inactive means no such curve, though single readings can be large; an effect the other way counts as inactive or inconclusive.

Experiments:
[1] = qHTS to identify inhibitors of the type 1 interferon - major histocompatibility complex class I in skeletal muscle: primary screen against the NCATS Pharmaceutical Collection (AID 1347407);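 further: luminescence of HiBiT knocked into endogenous HLA-B as interferon-induced MHC class I level; on the % scale 0 is the no-effect control and ±100 the full control effect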
In short: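 Immortalized human myoblasts (C25cl48) with HiBiT knocked into endogenous HLA-B*08:01 were stimulated with 4 ng/ml IFN-beta and treated with compounds (8-point, 1:5, top 46 uM final) for 24 h at 37 C; HiBiT lytic luminescence read.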

[2] = molecular target: Protein phosphatase 1D (Homo sapiens) (UniProt O15297); experiment: RapidFire Mass Spectrometry qHTS Assay for Modulators of WT P53-Induced Phosphatase 1 (WIP1) (AID 1347424);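 further: amount of dephosphorylated VEPPL-S-QETFS peptide product formed by WIP1; series mostly up to about 63 µM; plate controls were DMSO wells for no effect and GSK830371 inhibitor control at 10 µM for full effect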
In short: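 RapidFire mass spectrometry measured dephosphorylated peptide after 5 min room-temperature reaction of 2 uM VEPPL-pS-QETFS with 10 nM WIP1 (50 mM Tris-HCl pH 7.5, 30 mM MgCl2, 0.1 mM EGTA, BSA), following 1 hr compound preincubation; 1 uM isotope-labelled product standard.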

[3] = molecular target: Protein phosphatase 1D (Homo sapiens) (UniProt O15297); experiment: Rhodamine-PBP qHTS Assay for Modulators of WT P53-Induced Phosphatase 1 (WIP1) (AID 1347425); further: % of control where 0% means no effect
In short: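 Steps: enzyme with Rh-PBP sensor and compounds, room-temperature incubation of 1 hr, baseline read, addition of VEPPL-pS-QETFS (10 uM final), kinetic fluorescence reads at 525/598 nm. Activity equals final minus baseline signal.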

[4] = Primary qHTS for inhibitors of La Crosse Virus (LACV) - induced cell death in SH-SY5Y cells (AID 1508616);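 further: top concentration of the series differs between compounds; 0% = infected DMSO wells and 100% = uninfected DMSO wells; higher means more rescue of cells from virus-induced death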
In short: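 Screening measures cell viability in LACV-infected SH-SY5Y cultures. Compound was added before virus (0.01 MOI), and ATP was detected by luminescence 6 days later.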

[5] = molecular target: Calcium and integrin-binding protein 1 (Homo sapiens) (UniProt Q99828); experiment: Primary qHTS for Identification of Calcium Integrin Binding Protein 1 (CIB1) Competitor (AID 1508620);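 further: GST tagged CIB1 binding a fluorescein labelled alphaIIb integrin peptide tracer; top concentration of the series differs between compounds; on the % scale 0 is the no-effect control and ±100 the full control effect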
In short: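 CIB1-GST (1 uM final) and compound incubated 15 min at room temperature before adding FITC-alphaIIb peptide tracer (100 nM final). Competition for binding read by fluorescence polarization (ex 480, em 540) after another 15 min at room temperature.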

Sequence of Calcium and integrin-binding protein 1 (Homo sapiens) (Q99828 whole entry, looked up): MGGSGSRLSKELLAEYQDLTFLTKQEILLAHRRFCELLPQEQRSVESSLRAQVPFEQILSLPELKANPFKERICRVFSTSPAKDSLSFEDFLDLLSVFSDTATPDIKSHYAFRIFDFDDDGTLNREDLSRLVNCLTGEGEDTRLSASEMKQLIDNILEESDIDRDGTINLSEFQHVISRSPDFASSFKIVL
Sequence of Protein phosphatase 1D (Homo sapiens) (O15297 whole entry, looked up): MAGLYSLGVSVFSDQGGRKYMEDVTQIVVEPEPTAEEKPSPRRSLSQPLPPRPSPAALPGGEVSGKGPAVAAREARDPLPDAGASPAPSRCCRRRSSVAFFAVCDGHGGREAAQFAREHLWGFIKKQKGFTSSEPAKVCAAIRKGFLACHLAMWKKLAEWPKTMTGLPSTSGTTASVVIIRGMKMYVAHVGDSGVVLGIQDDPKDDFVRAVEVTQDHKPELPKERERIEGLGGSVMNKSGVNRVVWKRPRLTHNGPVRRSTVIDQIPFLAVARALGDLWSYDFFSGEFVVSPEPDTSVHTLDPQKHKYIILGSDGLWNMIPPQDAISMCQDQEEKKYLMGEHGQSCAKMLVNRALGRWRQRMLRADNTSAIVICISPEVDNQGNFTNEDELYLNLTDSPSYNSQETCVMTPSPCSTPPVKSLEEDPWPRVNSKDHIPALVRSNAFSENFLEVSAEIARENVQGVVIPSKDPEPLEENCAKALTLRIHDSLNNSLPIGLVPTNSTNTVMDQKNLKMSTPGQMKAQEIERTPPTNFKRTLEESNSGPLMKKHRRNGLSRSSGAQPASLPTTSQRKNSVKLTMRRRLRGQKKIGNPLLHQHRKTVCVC

Nc1ccc(S(=O)(=O)Nc2nccs2)cc1
inactive: Potency [1] | outcome [2] | outcome [3] | outcome [4] | outcome [5]

O=c1[nH]c(=O)c2[nH]c(=O)[nH]c2[nH]1
inactive: activity change, negative = inhibition [1] -11.3% [at 9.18 µM] | activity change, negative = inhibition [2] -6.34% [at 12.6 µM] | activity change, negative = inhibition [3] 10.4% [at 11.5 µM] | activity change [4] 1.46% [at 0.858 µM] | outcome [5]

CC(=O)Nc1ccc(/C=N/NC(N)=S)cc1
inactive: Potency [1] | outcome [2] | outcome [3] | outcome [4] | outcome [5]

CC[C@@]1(c2ccccc2)NC(=O)N(C)C1=O
inactive: Potency [1] | outcome [2] | outcome [3] | outcome [4] | outcome [5]

CC1(C)[C@@H]2CC[C@@]1(C)C(=O)C2
inactive: Potency [1] | outcome [2] | outcome [3] | outcome [4] | outcome [5]

C[C@@H]1CCN(C(=O)[C@H](CCCN=C(N)N)NS(=O)(=O)c2cccc3c2NC[C@H](C)C3)[C@@H](C(=O)O)C1
inactive: Potency [1] | outcome [2] | outcome [3] | outcome [4] | outcome [5]

Cc1ccc(C(C)C)cc2c(C)ccc1-2
inactive: Potency [1] | outcome [2] | outcome [3] | outcome [4] | outcome [5]

O=c1cc[nH]c(=O)[nH]1
inactive: Potency [1] | outcome [2] | outcome [3] | outcome [4] | outcome [5]

CCOc1nc2cccc(C(=O)O)c2n1Cc1ccc(-c2ccccc2-c2nn[nH]n2)cc1
inactive: Potency [1] | outcome [2] | outcome [3] | outcome [4] | outcome [5]

CCC(=O)c1ccc(O)cc1
inactive: Potency [1] | outcome [2] | outcome [3] | outcome [4] | outcome [5]

Nc1ccc(S(=O)(=O)Nc2ccccc2)cc1
inactive: Potency [1] | outcome [2] | outcome [3] | outcome [4] | outcome [5]

O=C(O)COc1nn(Cc2ccccc2)c2ccccc12
inactive: Potency [1] | outcome [2] | outcome [3] | outcome [4] | outcome [5]

Nc1ccc(S(=O)(=O)NC(=O)c2ccccc2)cc1
inactive: Potency [1] | outcome [2] | outcome [3] | outcome [4] | outcome [5]

OCC(CO)N[C@H]1C[C@](O)(CO)[C@@H](O)[C@H](O)[C@H]1O
inactive: Potency [1] | outcome [2] | outcome [3] | outcome [4] | outcome [5]

CCN(CC)C(=O)Nc1ccc(OCC(O)CNC(C)(C)C)c(C(C)=O)c1 (stereo not drawn)
inactive: Potency [1] | outcome [2] | outcome [3] | outcome [4] | outcome [5]

CC12CCC(CC1)C(C)(C)O2
inactive: Potency [1] | outcome [2] | outcome [3] | outcome [4] | outcome [5]

NC(=O)NC(=O)Cc1ccccc1
inactive: Potency [1] | outcome [2] | outcome [3] | outcome [4] | outcome [5]

Oc1cccc(O)c1
inactive: Potency [1] | outcome [2] | outcome [3] | outcome [4]

O=C(O)CN1C(=O)c2cccc3cccc(c23)C1=O
inactive: Potency [1] | outcome [2] | outcome [3] | outcome [4] | outcome [5]

N[C@H]1C(O)O[C@H](CO)[C@@H](O)[C@@H]1O (stereo partly drawn)
inactive: Potency [1] | outcome [2] | outcome [3] | outcome [4] | outcome [5]

CCN(CC)CCSC(=O)C(c1ccccc1)c1ccccc1
inactive: Potency [1] | outcome [2] | outcome [3] | outcome [4] | outcome [5]

CN(C)CCN(Cc1ccccc1)c1ccccn1
inactive: Potency [1] | outcome [2] | outcome [3] | outcome [4] | outcome [5]

CCCCOc1cc(C(=O)OCCN(CC)CC)ccc1N
inactive: Potency [1] | outcome [2] | outcome [3] | outcome [4] | outcome [5]

O=S(=O)(O)NC1CCCCC1
inactive: Potency [1] | outcome [2] | outcome [3] | outcome [4] | outcome [5]

c1ccc2c(CC3=NCCN3)cccc2c1
inactive: Potency [1] | outcome [2] | outcome [3] | outcome [4] | outcome [5]

O=C(O)c1ccccn1
inactive: Potency [1] | outcome [2] | outcome [3] | outcome [4]

CC(O)COc1ccccc1 (stereo not drawn)
inactive: Potency [1] | outcome [2] | outcome [3] | outcome [4] | outcome [5]

NS(=O)(=O)c1cc2c(cc1C(F)(F)F)NC(Cc1ccccc1)NS2(=O)=O (stereo not drawn)
inactive: Potency [1] | outcome [2] | outcome [3] | outcome [4] | outcome [5]

O=C(O)[C@@H]1CSCN1
inactive: Potency [1] | outcome [2] | outcome [3] | outcome [4] | outcome [5]

O=C(O)c1ccccc1O
inactive: Potency [1] | outcome [2] | outcome [3] | outcome [4] | outcome [5]

NCCNCCNCCNCCN
inactive: activity change, negative = inhibition [1] 0.364% [at 9.18 µM] | activity change, negative = inhibition [2] -9.15% [at 12.6 µM] | activity change, negative = inhibition [3] 12% [at 11.5 µM] | activity change [4] -4.84% [at 0.858 µM] | outcome [5]

CC/C=C(\C(=O)N[C@@H]1C(=O)N2C(C(=O)OCOC(=O)C(C)(C)C)=C(COC(N)=O)CS[C@H]12)c1csc(N)n1
inactive: Potency [1] | outcome [2] | outcome [3] | outcome [4] | outcome [5]

O=C1Nc2ccc(Cl)cc2[C@@](C#CC2CC2)(C(F)(F)F)O1
inactive: Potency [1] | outcome [2] | outcome [3] | outcome [4] | outcome [5]

NC(CSCC(=O)O)C(=O)O (stereo not drawn)
inactive: Potency [1] | outcome [2] | outcome [3] | outcome [4] | outcome [5]

Cc1ccc2nc(N)[nH]c(=O)c2c1Sc1ccncc1
inactive: Potency [1] | outcome [2] | outcome [3] | outcome [4] | outcome [5]

OCC(O)CN1CCN(c2ccccc2)CC1 (stereo not drawn)
inactive: Potency [1] | outcome [2] | outcome [3] | outcome [4] | outcome [5]

CCCCOC(=O)c1ccc(O)cc1
inactive: Potency [1] | outcome [2] | outcome [3] | outcome [4] | outcome [5]

CN1CCOC(c2ccccc2)c2ccccc2C1 (stereo not drawn)
inactive: Potency [1] | outcome [2] | outcome [3] | outcome [4] | outcome [5]
